# From paper PMC11062922 (Nature Chemical Biology, 2023)
# Where two headings read alike, the source gives them in different places.
# Assays:
# Set-up in all cases: species or system human, MV4-11 + K-562 + COLO205 + SK-N-BE2 + OVCAR-8
# ADRBK1 = settings: read-out: apparent Kd, n = 1
# ADK = settings: read-out: apparent Kd, n = 1
# COX5A = settings: read-out: apparent Kd; compound concentrations: 100 nM and 1000 nM (sheet 'Samples'), CATDS: 0.19729380709152999; n = 1
# MAP2K2 = settings: read-out: apparent Kd, n = 1
# NQO1 = settings: read-out: apparent Kd, n = 1
# RAN = settings: read-out: apparent Kd; compound concentrations: 100 nM and 1000 nM (sheet 'Samples'), CATDS: 0.206069741930102; n = 1
# CAMK4 = settings: read-out: apparent Kd; compound concentrations:100 nM and 1000 nM (sheet 'Samples'); n = 1
# CDK6 = settings: read-out: apparent Kd, n = 1
# FLT3 = settings: read-out: apparent Kd; compound concentrations:100 nM and 1000 nM (sheet 'Samples'); n = 1
# MAP2K1 = settings: read-out: apparent Kd; compound concentrations:100 nM and 1000 nM (sheet 'Samples'); n = 1
# NNT = settings: read-out: apparent Kd; compound concentrations:100 nM and 1000 nM (sheet 'Samples'); n = 1
# AKT1 = settings: read-out: apparent Kd; compound concentrations:100 nM and 1000 nM (sheet 'Samples'); n = 1
# AKT2 = settings: read-out: apparent Kd; compound concentrations:100 nM and 1000 nM (sheet 'Samples'); n = 1
# CSNK1A1 = settings: read-out: apparent Kd; compound concentrations:100 nM and 1000 nM (sheet 'Samples'); n = 1
# MAP3K4 = settings: read-out: apparent Kd; compound concentrations:100 nM and 1000 nM (sheet 'Samples'); n = 1
# MAPK14 = settings: read-out: apparent Kd, compound concentrations: 100 nM and 1000 nM (sheet 'Samples'), n = 1
# NCL = settings: read-out: apparent Kd; compound concentrations:100 nM and 1000 nM (sheet 'Samples'); n = 1
# OPA1 = settings: read-out: apparent Kd; compound concentrations:100 nM and 1000 nM (sheet 'Samples'); n = 1
# PIM2 = settings: read-out: apparent Kd; compound concentrations:100 nM and 1000 nM (sheet 'Samples'); n = 1
# PIP4K2C = settings: read-out: apparent Kd; compound concentrations:100 nM and 1000 nM (sheet 'Samples'); n = 1
# PRKAG2 = settings: read-out: apparent Kd; compound concentrations:100 nM and 1000 nM (sheet 'Samples'); n = 1
# PYGL = settings: read-out: apparent Kd; compound concentrations:100 nM and 1000 nM (sheet 'Samples'); n = 1
# STK16 = settings: read-out: apparent Kd; compound concentrations:100 nM and 1000 nM (sheet 'Samples'); n = 1
# STK26 = settings: read-out: apparent Kd; compound concentrations:100 nM and 1000 nM (sheet 'Samples'); n = 1
# CLK3 = settings: read-out: apparent Kd; compound concentrations: 100 nM and 1000 nM (sheet 'Samples'), CATDS: 0.34896481785662797; n = 1
# CSNK1D = settings: read-out: apparent Kd; compound concentrations: 100 nM and 1000 nM (sheet 'Samples'), CATDS: 0.10143186295273; n = 1
# CSNK1E = settings: read-out: apparent Kd; compound concentrations: 100 nM and 1000 nM (sheet 'Samples'), CATDS: 9.8095690794025595E-2; n = 1
# PKN3 = settings: read-out: apparent Kd; compound concentrations: 100 nM and 1000 nM (sheet 'Samples'), CATDS: 0.541648596841942; n = 1
# RIPK2 = settings: read-out: apparent Kd; compound concentrations: 100 nM and 1000 nM (sheet 'Samples'), CATDS: 0.18182932832718701; n = 1
# TESK2 = settings: read-out: apparent Kd; compound concentrations: 100 nM and 1000 nM (sheet 'Samples'), CATDS: 8.5548681543300906E-2; n = 1
# TNIK = settings: read-out: apparent Kd; compound concentrations: 100 nM and 1000 nM (sheet 'Samples'), CATDS: 8.6694751539446793E-2; n = 1
# [1] = compound concentrations:100 nM and 1000 nM (sheet 'Samples')
compound,measurement,setting,value
O=C(Nc1ccc2c(c1)OCO2)NC1CCN(c2ccnc(NCc3ccc(F)cc3)n2)CC1 [GSK1379859A],potency estimated from few doses,"ADRBK1; compound concentrations: 100 nM and 1000 nM (sheet 'Samples'), CATDS: 1",2160 nM
COc1ccc(Nc2nccc(NCCNC(=O)Nc3ccccc3F)n2)cc1 [GSK1379901A],potency estimated from few doses,"ADK; compound concentrations: 100 nM and 1000 nM (sheet 'Samples'), CATDS: 0.22973332446561601",1220 nM
same,potency estimated from few doses,COX5A,1630 nM
same,potency estimated from few doses,"MAP2K2; compound concentrations: 100 nM and 1000 nM (sheet 'Samples'), CATDS: 0.19454488197691899",1680 nM
same,potency estimated from few doses,"NQO1; compound concentrations: 100 nM and 1000 nM (sheet 'Samples'), CATDS: 0.179031281586436",2010 nM
same,potency estimated from few doses,RAN,1490 nM
NS(=O)(=O)c1ccc(N/N=C2\C(=O)Nc3ccc(Cl)cc32)cc1 [GW280670X],potency estimated from few doses,ADRBK1; [1],1880 nM
same,potency estimated from few doses,CAMK4,1330 nM
same,potency estimated from few doses,CDK6; [1],2280 nM
same,potency estimated from few doses,FLT3,1090 nM
same,potency estimated from few doses,MAP2K1,2000 nM
same,potency estimated from few doses,NNT,1290 nM
same,potency estimated from few doses,NQO1; [1],1850 nM
Cc1ccc(NC(=O)CC2CC2)cc1-c1ccc(C(=O)NCC2CC2)cc1 [GW796920X],potency estimated from few doses,ADRBK1; [1],1860 nM
same,potency estimated from few doses,AKT1,1770 nM
same,potency estimated from few doses,AKT2,1680 nM
same,potency estimated from few doses,CSNK1A1,2220 nM
same,potency estimated from few doses,MAP2K2; [1],2220 nM
same,potency estimated from few doses,MAP3K4,1800 nM
same,potency estimated from few doses,MAPK14; CATDS: 0.122142095126863,629 nM
same,potency estimated from few doses,NCL,2300 nM
same,potency estimated from few doses,OPA1,1700 nM
same,potency estimated from few doses,PIM2,1740 nM
same,potency estimated from few doses,PIP4K2C,1650 nM
same,potency estimated from few doses,PRKAG2,1310 nM
same,potency estimated from few doses,PYGL,2130 nM
same,potency estimated from few doses,STK16,2170 nM
same,potency estimated from few doses,STK26,1450 nM
CC(=O)N[C@@H](Cc1ccc(OP(=O)(O)O)cc1)C(=O)N[C@H]1CCC(=O)N2CCC[C@@H](C(=O)NCc3ccc(O)cc3)N2C1=O [RO0324381-000],potency estimated from few doses,ADK; [1],1270 nM
COc1ccc(CNC(=O)NC2CCN(c3ccnc(Nc4ccc(OC)cc4)n3)C2)cc1 (centres unmarked) [GSK1379727A],potency estimated from few doses,"ADRBK1; compound concentrations: 100 nM and 1000 nM (sheet 'Samples'), CATDS: 0.35126637263884503",1270 nM
same,potency estimated from few doses,"CDK6; compound concentrations: 100 nM and 1000 nM (sheet 'Samples'), CATDS: 0.30417888081932698",1700 nM
same,potency estimated from few doses,CLK3,1280 nM
CCc1nc(-c2cccc(C)c2)c(-c2ccncc2)s1 [TPKI-106],potency estimated from few doses,"ADRBK1; compound concentrations: 100 nM and 1000 nM (sheet 'Samples'), CATDS: 9.0460214145081597E-2",1680 nM
same,potency estimated from few doses,"CDK6; compound concentrations: 100 nM and 1000 nM (sheet 'Samples'), CATDS: 8.6240814727830004E-2",1950 nM
same,potency estimated from few doses,CSNK1D,1230 nM
same,potency estimated from few doses,CSNK1E,1340 nM
same,potency estimated from few doses,MAPK14; CATDS: 0.129413599974984,691 nM
same,potency estimated from few doses,PKN3,57.5 nM
same,potency estimated from few doses,RIPK2,349 nM
same,potency estimated from few doses,TESK2,2000 nM
same,potency estimated from few doses,TNIK,1910 nM
